Data: PubChem BioAssay (EPA / NIEHS)
Results filed as inconclusive are left out. Activity calls are given as the source filed them. Rule for the calls, unless noted: active = hit-call score of the fitted dose curve at least 0.9, where 1 is the maximum; inactive = score below 0.9.

What was measured:
[1] = target: Myc proto-oncogene protein (Homo sapiens) (UniProt P01106); assay: ATG_Myc_CIS: Attagene CIS-FACTORIAL HepG2 Assay for human Myelocytomatosis (Myc) Proto-Oncogene Transcription Factor (AID 2282990); details: HepG2, Attagene cis-reporter transcription factor activity; actives raise or lower the signal
Procedure, shortened: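 HepG2, transient MRTU transfection (cis promoters, endogenous TFs); 24 h dosing; TriZol RNA → oligo(dT) RT → PCR → 6-FAM primer extension → HpaI cut → CE. Bidirectional fit vs DMSO.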

[2] = ATG_NF_kB_CIS: Attagene CIS-FACTORIAL HepG2 Assay for human Nuclear Factor Kappa B (NF-kB) (AID 2282991); details: HepG2 Attagene cis-factorial NF-kB reporter mRNA; actives raise or lower the signal
Procedure, shortened: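 Transient MRTU transfection of human HepG2 liver cells → 24 h chemical exposure → total RNA, oligo(dT) RT → PCR, 6-FAM primer extension, HpaI digest 2 h 37 C → CE fragment analysis. Bidirectional fitting, DMSO negative control.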

[3] = ATG_NRF2_ARE_CIS: Attagene CIS-FACTORIAL HepG2 Assay for human Nuclear Factor Erythroid 2 Related Factor 2 (NFR2) response to Antioxidant Response Elements (ARE) (AID 2282992); details: HepG2 Attagene ARE/NRF2 reporter, transcription factor activity; actives raise or lower the signal;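 for AC50: reporter mRNA level measured by RT-PCR and capillary electrophoresis fluorescence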
Procedure, shortened: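 HepG2 cells transiently transfected with multiplexed cis-regulated reporter transcription units measure endogenous transcription factor activity. Reporter mRNA at 24 h is quantified by RT-PCR, fluorescent labelling and capillary electrophoresis, with bidirectional fitting relative to DMSO.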

[4] = ATG_Oct_MLP_CIS: Attagene CIS-FACTORIAL HepG2 Assay for human Octamer-Binding Transcription Factor (Oct) (AID 2282993); details: HepG2 Attagene cis-factorial Oct reporter, mRNA; actives raise or lower the signal
Procedure, shortened: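 After 24 h compound exposure, transfected HepG2 cells were lysed for total RNA; reporter-specific cDNA was PCR-amplified, fluorescently labelled and sized by capillary electrophoresis. Bidirectional curve fitting used DMSO as baseline.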

[5] = target: Cellular tumor antigen p53 (Homo sapiens) (UniProt P04637); assay: ATG_p53_CIS: Attagene CIS-FACTORIAL HepG2 Assay for human p53 Transcription Factor (AID 2282994); details: HepG2 p53 cis-element reporter, Attagene mRNA; actives raise or lower the signal
Procedure, shortened: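 HepG2 cells transiently transfected with multiplexed cis-regulated reporter transcription units read endogenous TF activity. After 24 h compound exposure, reporter mRNA was quantified by RT-PCR, fluorescent labelling, HpaI digestion and capillary electrophoresis; bidirectional fits versus DMSO baseline.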

[6] = target: human Peroxisome Proliferator-activated Receptor alpha (PPARa), PPARA (gene 5465) (UniProt Q07869); assay: ATG_PPARa_TRANS: Attagene TRANS-FACTORIAL HepG2 Assay for human Peroxisome Proliferator-activated Receptor alpha (PPARa) (AID 2283001; active = hit-call score of the fitted dose curve at least 0.9, where 1 is the maximum;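 for AC50: potency for gain of reporter signal over DMSO so agonist or activator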)
Procedure, shortened: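 Read-out is fluorescence of reporter cDNA fragments resolved by capillary electrophoresis after RT-PCR. Human HepG2 liver cells carried transfected PPARa-Gal4 chimera and GAL4-UAS reporter units, treated 24 h; activity scored as increase over DMSO.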

[7] = target: human Peroxisome Proliferator-activated Receptor delta (PPARd), PPARD (gene 5467) (UniProt Q03181); assay: ATG_PPARd_TRANS: Attagene TRANS-FACTORIAL HepG2 Assay for human Peroxisome Proliferator-activated Receptor delta (PPARd) (AID 2283002; active = hit-call score of the fitted dose curve at least 0.9, where 1 is the maximum)
Procedure, shortened: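 Transient HepG2 transfection (multiple GAL4-UAS RTUs, chimeric receptor-Gal4); 24 h dosing; total RNA → oligo(dT) RT → PCR → 6-FAM primer extension → HpaI cut → CE. Positive direction vs DMSO.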

[8] = target: human Retinoic Acid Receptor beta (RARb), RARB (gene 5915) (UniProt P10826); assay: ATG_RARb_TRANS: Attagene TRANS-FACTORIAL HepG2 Assay for human Retinoic Acid Receptor beta (AID 2283004; active = hit-call score of the fitted dose curve at least 0.9, where 1 is the maximum)
Procedure, shortened: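 Fluorescent capillary-electrophoresis detection of GAL4-UAS reporter mRNA defines the endpoint, with induction over DMSO-treated wells scored as activity. Transiently transfected human hepatoma HepG2 cells expressing exogenous NR–Gal4 proteins are exposed to test chemicals for 24 h.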

[9] = target: Peroxisome proliferator-activated receptor gamma (Homo sapiens) (UniProt P37231); assay: ATG_PPARg_TRANS: Attagene TRANS-FACTORIAL HepG2 Assay for human Peroxisome Proliferator-activated Receptor-gamma (PPARg) (AID 2283007; active = hit-call score of the fitted dose curve at least 0.9, where 1 is the maximum)
Procedure, shortened: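 Transient transfection of HepG2 with GAL4-UAS-driven reporter units; chemical dosing 24 h; total RNA → oligo(dT) RT → PCR with reporter primers → 6-FAM primer extension → HpaI digest 2 h 37 C → capillary electrophoresis. Positive direction vs DMSO.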

[10] = target: human RAR-related Orphan Receptor beta (RORb), RORB (gene 6096) (UniProt Q92753); assay: ATG_RORb_TRANS: Attagene TRANS-FACTORIAL HepG2 Assay for human RAR-related Orphan Receptor beta (RORb) (AID 2283010; active = hit-call score of the fitted dose curve at least 0.9, where 1 is the maximum)
Procedure, shortened: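 HepG2 cells transiently transfected with GAL4-UAS reporter units expressing chimeric NR-Gal4 protein; reporter mRNA measured 24 h after dosing by RT-PCR, 6-FAM labelling and capillary electrophoresis. Gain-of-signal fitted relative to DMSO baseline.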

[11] = BSK_3C_TissueFactor: BioMAP Diversity Plus: 3C Assay for Tissue Factor Biomarker Activity (AID 2282997); details: BioMAP 3C HUVEC, tissue factor biomarker readout; actives raise or lower the signal
Procedure, shortened: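 Endothelial monolayers (human umbilical vein, primary) are dosed, incubated 24 h, and assayed for Tissue Factor by ELISA; DMSO serves as negative control for bidirectional fitting.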

[12] = BSK_3C_uPAR: BioMAP Diversity Plus: 3C Assay for Urokinase-type plasminogen activator receptor (uPAR) Biomarker Activity (AID 2282998); details: BioMAP 3C HUVEC, uPAR biomarker ELISA; actives raise or lower the signal
Procedure, shortened: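 Values derive from bidirectional curve fitting relative to DMSO, which served as baseline of activity. uPAR was measured by ELISA in human umbilical vein endothelial primary cultures 24 h after compound addition.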

[13] = BSK_3C_VCAM1: BioMAP Diversity Plus: 3C Assay for Vascular cell adhesion molecule 1 (VCAM1) Biomarker Activity (AID 2282999); details: BioMAP 3C HUVEC, VCAM1 ELISA, cytokine-stimulated; actives raise or lower the signal
Procedure, shortened: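 Endothelial cells from human umbilical vein are treated with test chemical. At 24 h, VCAM-1 is measured by ELISA, and responses in either direction are fitted relative to DMSO.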

[14] = BSK_4H_Eotaxin3: BioMAP Diversity Plus: 4H Assay for Eotaxin 3 Biomarker Activity (AID 2283000); details: primary human endothelial cells (HUVEC); actives raise or lower the signal;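 for outcome: CCL26 protein level quantified by ELISA in parallel with SRB cytotoxicity check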
Procedure, shortened: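 ELISA quantitation of CCL26 (Eotaxin-3) protein from chemically dosed human vascular endothelial cells at 24 h; increases and decreases both scored relative to DMSO-treated baseline.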

[15] = read-out: Intercellular Adhesion Molecule 1 (ICAM1), ICAM1 (gene 3383); assay: BSK_3C_ICAM1: BioMAP Diversity Plus: 3C Assay for Intercellular Adhesion Molecule 1 (ICAM1) Biomarker Activity (AID 2283003); details: primary human endothelial cells (HUVEC); actives raise or lower the signal
Procedure, shortened: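 HUVEC primary cells stimulated under 3C conditions; ICAM1 measured by ELISA 24 h after compound dosing. Curves fitted bidirectionally against the DMSO baseline. Overt cytotoxicity checked by SRB staining of parallel cultures.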

[16] = BSK_3C_Proliferation: Cell Proliferation Assessment in the BioMAP Diversity Plus: 3C Assay (AID 2283006); details: primary human endothelial cells (HUVEC);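 for AC50: potency may reflect either rise or fall in cell number versus DMSO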
Procedure, shortened: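 Subconfluent HUVEC (3C system) cultured with chemical; relative cell number read at 48 h by sulforhodamine B total-protein staining (0.1% SRB after 10% TCA fixation, 560 nm). Bidirectional fit relative to DMSO.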

[17] = target: Nuclear receptor subfamily 1 group I member 2 (Homo sapiens) (UniProt O75469); assay: ATG_PXR_TRANS: Attagene TRANS-FACTORIAL HepG2 Assay for human Pregnane X Receptor (PXR) (AID 2283008; active = hit-call score of the fitted dose curve at least 0.9, where 1 is the maximum)
Procedure, shortened: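 HepG2 cells transiently transfected with multiple reporter units, here a PXR-GAL4 chimera driving a GAL4-UAS reporter; 24 h compound exposure. Reporter mRNA measured by RT-PCR, FAM labelling and capillary electrophoresis; gain of signal fitted against DMSO baseline.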

[18] = target: human RAR-related Orphan Receptor gamma (RORg), RORC (gene 6097) (UniProt P51449); assay: ATG_RORg_TRANS: Attagene TRANS-FACTORIAL HepG2 Assay for human RAR-related Orphan Receptor gamma (RORg) (AID 2283011; active = hit-call score of the fitted dose curve at least 0.9, where 1 is the maximum)
Procedure, shortened: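 Chimeric RORg-Gal4 transactivation in transfected HepG2; 24 h exposure; RT-PCR/capillary electrophoresis readout of reporter mRNA, DMSO baseline.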

[19] = target: human Retinoic Acid Receptor gamma (RARg), RARG (gene 5916) (UniProt P13631); assay: ATG_RARg_TRANS: Attagene TRANS-FACTORIAL HepG2 Assay for human Retinoic Acid Receptor gamma (RARg) (AID 2283009; active = hit-call score of the fitted dose curve at least 0.9, where 1 is the maximum)
Procedure, shortened: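 HepG2 transiently transfected with GAL4-UAS reporter units and chimeric NR-Gal4 constructs; 24 h compound exposure. Reporter mRNA quantified by RT-PCR, FAM labeling, HpaI digestion and capillary electrophoresis; gain-of-signal versus DMSO.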

[20] = target: Retinoic acid receptor alpha (Homo sapiens) (UniProt P10276); assay: ATG_RARa_TRANS: Attagene TRANS-FACTORIAL HepG2 Assay for human Retinoic Acid Receptor alpha (RARa) (AID 2283005; active = hit-call score of the fitted dose curve at least 0.9, where 1 is the maximum)
Procedure, shortened: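 Reporter transcripts, measured by RT-PCR with fluorescent labeling and capillary electrophoresis after 24 h dosing, reflect activity of an exogenous human RARa–GAL4 fusion in transiently transfected HepG2. Fitted for increase relative to DMSO.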

Chain of Myc proto-oncogene protein (Homo sapiens) (P01106 whole entry, looked up): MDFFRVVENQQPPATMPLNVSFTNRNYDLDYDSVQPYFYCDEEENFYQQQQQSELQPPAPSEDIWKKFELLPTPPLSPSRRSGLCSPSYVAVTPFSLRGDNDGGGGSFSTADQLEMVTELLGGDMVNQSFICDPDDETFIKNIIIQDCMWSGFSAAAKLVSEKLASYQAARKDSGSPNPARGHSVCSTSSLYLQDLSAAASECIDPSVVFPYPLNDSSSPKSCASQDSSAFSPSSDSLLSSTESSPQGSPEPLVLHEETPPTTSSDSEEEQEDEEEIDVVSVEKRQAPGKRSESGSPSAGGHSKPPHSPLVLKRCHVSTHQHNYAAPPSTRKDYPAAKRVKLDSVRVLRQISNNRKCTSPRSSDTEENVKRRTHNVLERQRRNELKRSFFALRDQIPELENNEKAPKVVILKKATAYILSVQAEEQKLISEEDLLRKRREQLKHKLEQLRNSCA
Chain of human Peroxisome Proliferator-activated Receptor alpha (PPARa), PPARA (gene 5465) (Q07869 whole entry, looked up, the tested form may be a part): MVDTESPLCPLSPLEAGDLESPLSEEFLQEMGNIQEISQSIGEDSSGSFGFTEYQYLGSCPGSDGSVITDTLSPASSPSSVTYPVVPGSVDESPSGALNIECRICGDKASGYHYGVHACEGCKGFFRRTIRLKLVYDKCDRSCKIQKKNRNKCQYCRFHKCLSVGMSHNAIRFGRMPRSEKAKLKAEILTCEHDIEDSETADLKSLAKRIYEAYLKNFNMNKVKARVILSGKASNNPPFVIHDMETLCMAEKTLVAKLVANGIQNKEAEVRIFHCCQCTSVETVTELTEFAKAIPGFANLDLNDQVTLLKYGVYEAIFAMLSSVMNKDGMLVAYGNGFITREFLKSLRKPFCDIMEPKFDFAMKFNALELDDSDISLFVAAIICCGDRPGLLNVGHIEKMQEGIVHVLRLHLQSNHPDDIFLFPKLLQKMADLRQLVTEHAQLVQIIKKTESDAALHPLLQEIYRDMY
Chain of Peroxisome proliferator-activated receptor gamma (Homo sapiens) (P37231 whole entry, looked up, the tested form may be a part): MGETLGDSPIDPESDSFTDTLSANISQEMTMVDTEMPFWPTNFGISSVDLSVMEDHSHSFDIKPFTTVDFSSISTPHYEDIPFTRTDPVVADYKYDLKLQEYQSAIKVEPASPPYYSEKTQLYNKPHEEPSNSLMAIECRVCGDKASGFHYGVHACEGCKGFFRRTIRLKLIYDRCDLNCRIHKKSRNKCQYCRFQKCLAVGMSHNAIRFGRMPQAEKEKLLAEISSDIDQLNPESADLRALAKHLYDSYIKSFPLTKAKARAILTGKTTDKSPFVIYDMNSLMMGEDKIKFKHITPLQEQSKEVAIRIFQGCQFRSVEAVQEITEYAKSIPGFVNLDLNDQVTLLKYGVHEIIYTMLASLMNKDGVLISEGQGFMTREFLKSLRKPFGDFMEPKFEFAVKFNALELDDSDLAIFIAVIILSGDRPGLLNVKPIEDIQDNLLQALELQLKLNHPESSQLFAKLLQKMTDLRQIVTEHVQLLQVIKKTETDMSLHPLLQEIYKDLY
Chain of Nuclear receptor subfamily 1 group I member 2 (Homo sapiens) (O75469 whole entry, looked up, the tested form may be a part): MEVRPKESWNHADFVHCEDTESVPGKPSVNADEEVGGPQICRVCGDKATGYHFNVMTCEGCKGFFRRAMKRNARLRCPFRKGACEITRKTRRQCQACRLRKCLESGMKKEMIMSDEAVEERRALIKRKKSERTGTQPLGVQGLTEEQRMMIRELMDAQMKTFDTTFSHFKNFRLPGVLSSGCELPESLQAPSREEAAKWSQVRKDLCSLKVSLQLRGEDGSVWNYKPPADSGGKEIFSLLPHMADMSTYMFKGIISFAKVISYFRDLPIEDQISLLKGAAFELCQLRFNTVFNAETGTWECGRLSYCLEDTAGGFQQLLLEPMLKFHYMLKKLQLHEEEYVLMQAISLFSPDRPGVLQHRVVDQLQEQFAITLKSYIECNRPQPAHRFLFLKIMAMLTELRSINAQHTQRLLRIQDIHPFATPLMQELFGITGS
Chain of Cellular tumor antigen p53 (Homo sapiens) (P04637 whole entry, looked up): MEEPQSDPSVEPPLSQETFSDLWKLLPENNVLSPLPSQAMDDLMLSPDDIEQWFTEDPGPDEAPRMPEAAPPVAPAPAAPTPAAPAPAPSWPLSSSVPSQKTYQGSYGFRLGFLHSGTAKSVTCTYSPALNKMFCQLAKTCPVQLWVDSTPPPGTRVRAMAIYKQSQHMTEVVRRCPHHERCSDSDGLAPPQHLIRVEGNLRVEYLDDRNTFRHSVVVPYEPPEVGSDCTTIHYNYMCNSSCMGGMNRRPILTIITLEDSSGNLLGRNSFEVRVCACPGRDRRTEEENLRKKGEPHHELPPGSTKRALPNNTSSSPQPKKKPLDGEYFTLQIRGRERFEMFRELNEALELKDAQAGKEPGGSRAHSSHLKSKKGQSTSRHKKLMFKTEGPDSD
Chain of human RAR-related Orphan Receptor gamma (RORg), RORC (gene 6097) (P51449 whole entry, looked up, the tested form may be a part): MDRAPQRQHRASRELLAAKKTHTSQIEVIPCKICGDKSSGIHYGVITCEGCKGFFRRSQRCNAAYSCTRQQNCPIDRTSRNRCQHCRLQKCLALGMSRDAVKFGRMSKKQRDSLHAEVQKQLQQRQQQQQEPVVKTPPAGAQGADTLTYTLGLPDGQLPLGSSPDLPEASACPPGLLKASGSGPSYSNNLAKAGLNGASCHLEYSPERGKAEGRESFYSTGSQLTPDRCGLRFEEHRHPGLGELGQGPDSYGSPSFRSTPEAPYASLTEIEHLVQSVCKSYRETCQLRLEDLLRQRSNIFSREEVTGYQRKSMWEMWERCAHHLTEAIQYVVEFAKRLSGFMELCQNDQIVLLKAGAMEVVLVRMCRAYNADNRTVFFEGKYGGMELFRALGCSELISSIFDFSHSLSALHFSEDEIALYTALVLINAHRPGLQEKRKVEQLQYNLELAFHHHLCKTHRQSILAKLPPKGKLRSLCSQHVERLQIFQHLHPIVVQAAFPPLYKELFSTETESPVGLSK
Chain of human Retinoic Acid Receptor beta (RARb), RARB (gene 5915) (P10826 whole entry, looked up, the tested form may be a part): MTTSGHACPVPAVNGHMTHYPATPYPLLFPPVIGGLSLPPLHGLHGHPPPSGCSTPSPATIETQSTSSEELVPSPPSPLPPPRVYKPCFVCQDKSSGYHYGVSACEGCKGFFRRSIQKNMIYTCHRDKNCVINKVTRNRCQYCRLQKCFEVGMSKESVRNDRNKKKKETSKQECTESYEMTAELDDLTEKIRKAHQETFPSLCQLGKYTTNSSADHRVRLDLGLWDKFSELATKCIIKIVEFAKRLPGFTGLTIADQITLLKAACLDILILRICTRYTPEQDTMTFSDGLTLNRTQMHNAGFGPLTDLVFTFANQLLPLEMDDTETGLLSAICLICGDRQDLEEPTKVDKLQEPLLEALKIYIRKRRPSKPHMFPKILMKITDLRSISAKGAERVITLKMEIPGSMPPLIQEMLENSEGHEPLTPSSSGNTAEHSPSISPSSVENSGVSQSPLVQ
Chain of human Peroxisome Proliferator-activated Receptor delta (PPARd), PPARD (gene 5467) (Q03181 whole entry, looked up, the tested form may be a part): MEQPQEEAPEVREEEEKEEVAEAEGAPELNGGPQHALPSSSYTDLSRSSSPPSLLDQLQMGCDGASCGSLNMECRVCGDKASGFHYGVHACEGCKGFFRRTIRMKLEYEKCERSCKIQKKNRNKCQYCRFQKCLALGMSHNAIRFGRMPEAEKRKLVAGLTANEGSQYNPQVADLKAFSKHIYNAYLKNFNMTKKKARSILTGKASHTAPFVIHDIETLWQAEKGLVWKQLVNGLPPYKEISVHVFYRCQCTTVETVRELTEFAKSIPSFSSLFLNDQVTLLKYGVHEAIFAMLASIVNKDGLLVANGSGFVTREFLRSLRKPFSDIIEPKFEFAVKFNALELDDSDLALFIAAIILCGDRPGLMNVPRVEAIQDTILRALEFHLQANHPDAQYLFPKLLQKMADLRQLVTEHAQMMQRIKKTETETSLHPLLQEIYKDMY
Chain of human RAR-related Orphan Receptor beta (RORb), RORB (gene 6096) (Q92753 whole entry, looked up, the tested form may be a part): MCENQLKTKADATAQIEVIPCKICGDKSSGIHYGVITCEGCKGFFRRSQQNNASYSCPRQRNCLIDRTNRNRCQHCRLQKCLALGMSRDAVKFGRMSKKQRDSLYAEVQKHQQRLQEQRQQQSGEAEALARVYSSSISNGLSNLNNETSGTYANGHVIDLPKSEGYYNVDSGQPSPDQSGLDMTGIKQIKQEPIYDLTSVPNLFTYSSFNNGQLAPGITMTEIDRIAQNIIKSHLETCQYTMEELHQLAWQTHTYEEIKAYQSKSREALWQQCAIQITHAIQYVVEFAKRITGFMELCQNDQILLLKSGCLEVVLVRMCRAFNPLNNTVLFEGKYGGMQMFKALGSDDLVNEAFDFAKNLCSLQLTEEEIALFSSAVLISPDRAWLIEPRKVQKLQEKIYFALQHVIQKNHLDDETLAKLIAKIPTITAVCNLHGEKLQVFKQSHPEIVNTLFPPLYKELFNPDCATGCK
Chain of Retinoic acid receptor alpha (Homo sapiens) (P10276 whole entry, looked up, the tested form may be a part): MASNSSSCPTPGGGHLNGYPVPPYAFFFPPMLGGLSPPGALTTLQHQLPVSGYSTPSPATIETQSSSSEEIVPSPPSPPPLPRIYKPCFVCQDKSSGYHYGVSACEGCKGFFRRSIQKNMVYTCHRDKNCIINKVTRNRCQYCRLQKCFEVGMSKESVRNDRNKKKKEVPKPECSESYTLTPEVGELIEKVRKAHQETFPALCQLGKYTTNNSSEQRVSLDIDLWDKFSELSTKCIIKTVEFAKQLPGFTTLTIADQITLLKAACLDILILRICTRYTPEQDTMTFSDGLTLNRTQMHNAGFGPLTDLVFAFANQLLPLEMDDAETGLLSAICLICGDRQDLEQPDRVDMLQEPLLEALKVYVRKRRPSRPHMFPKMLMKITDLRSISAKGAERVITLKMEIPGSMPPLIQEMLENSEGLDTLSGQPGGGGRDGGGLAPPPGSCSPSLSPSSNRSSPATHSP

COc1ccc([N+](=O)[O-])cc1O
outcome [1]: inactive | outcome [2]: inactive | outcome [3]: inactive | outcome [4]: inactive | outcome [5]: inactive | outcome [6]: inactive | outcome [7]: inactive | outcome [8]: inactive | outcome [9]: inactive | outcome [10]: inactive

O=[N+]([O-])c1cccc2ccccc12
outcome [1]: inactive | outcome [2]: inactive | AC50 [3]: 23.7 µM (active) | outcome [4]: inactive | outcome [5]: inactive | outcome [11]: inactive | outcome [12]: inactive | outcome [13]: inactive | outcome [14]: inactive | outcome [6]: inactive | outcome [15]: inactive | outcome [16]: inactive | outcome [9]: inactive | AC50 [17]: 30.4 µM (active)

CCCCCCCCCCCCCCC(Br)C(=O)O (stereo unspecified)
outcome [1]: inactive | AC50 [2]: 50.4 µM (active) | AC50 [3]: 30.1 µM (active) | AC50 [4]: 161 µM (active) | outcome [5]: inactive | AC50 [6]: 1.44 µM (active) | AC50 [7]: 7.74 µM (active) | AC50 [9]: 11.4 µM (active) | outcome [17]: inactive | outcome [18]: inactive

O=C(O)c1cc(I)cc(I)c1I
outcome [1]: inactive | outcome [2]: inactive | AC50 [3]: 100 µM (active) | outcome [4]: inactive | outcome [5]: inactive | AC50 [6]: 17.3 µM (active) | outcome [7]: inactive | outcome [8]: inactive | AC50 [9]: 11.9 µM (active) | outcome [17]: inactive

CCOC(=O)C(SP(=S)(OC)OC)c1ccccc1 (stereo unspecified)
outcome [1]: inactive | outcome [2]: inactive | AC50 [3]: 32 µM (active) | outcome [4]: inactive | outcome [5]: inactive | outcome [11]: inactive | AC50 [12]: 20 µM (active) | AC50 [13]: 25.8 µM (active) | AC50 [14]: 29.1 µM (active) | outcome [15]: inactive | AC50 [16]: 14.9 µM (active) | AC50 [9]: 70.8 µM (active) | AC50 [17]: 3.52 µM (active) | outcome [18]: inactive

Cc1cc(Cl)ccc1OC(C)C(=O)O (stereo unspecified)
outcome [1]: inactive | outcome [2]: inactive | outcome [3]: inactive | outcome [4]: inactive | outcome [5]: inactive | outcome [12]: inactive | outcome [13]: inactive | outcome [14]: inactive | outcome [7]: inactive | outcome [15]: inactive | outcome [16]: inactive | AC50 [9]: 71.4 µM (active) | outcome [19]: inactive | outcome [10]: inactive | outcome [18]: inactive

C=CCN=C=S
outcome [1]: inactive | outcome [2]: inactive | outcome [3]: inactive | outcome [4]: inactive | outcome [5]: inactive | outcome [6]: inactive | outcome [7]: inactive | outcome [9]: inactive | outcome [17]: inactive | outcome [10]: inactive

CCOP(=S)(OCC)SCS(=O)(=O)C(C)(C)C
outcome [1]: inactive | outcome [2]: inactive | outcome [3]: inactive | outcome [4]: inactive | outcome [5]: inactive | outcome [12]: inactive | outcome [13]: inactive | outcome [14]: inactive | outcome [15]: inactive | outcome [8]: inactive | outcome [16]: inactive | outcome [9]: inactive | AC50 [17]: 2.41 µM (active) | outcome [18]: inactive

NC(=O)c1ccc(N)nc1
outcome [1]: inactive | outcome [2]: inactive | outcome [3]: inactive | outcome [4]: inactive | outcome [5]: inactive | outcome [6]: inactive | outcome [8]: inactive | outcome [20]: inactive | outcome [17]: inactive | outcome [10]: inactive | outcome [18]: inactive

O=C(O)COc1ccc(Cl)cc1
outcome [1]: inactive | outcome [2]: inactive | outcome [3]: inactive | outcome [4]: inactive | outcome [5]: inactive | outcome [6]: inactive | outcome [7]: inactive | outcome [9]: inactive
